Source: PubChem
PI4K2A block: PI4K2A (human) kinase inhibition | purified PI4K2A, ADP-Glo luminescence, 1 h; hits give low values | activity change, negative = inhibition, % at 76.9 µM | 420,000 tested, 0.13% active | AID 1346378; in the data active = activity change below about -50%; inconclusive = mostly about -30% to -49%;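 note: -100% = wells without enzyme as full effect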
Target sequence (Q9BTU6 whole entry, looked up): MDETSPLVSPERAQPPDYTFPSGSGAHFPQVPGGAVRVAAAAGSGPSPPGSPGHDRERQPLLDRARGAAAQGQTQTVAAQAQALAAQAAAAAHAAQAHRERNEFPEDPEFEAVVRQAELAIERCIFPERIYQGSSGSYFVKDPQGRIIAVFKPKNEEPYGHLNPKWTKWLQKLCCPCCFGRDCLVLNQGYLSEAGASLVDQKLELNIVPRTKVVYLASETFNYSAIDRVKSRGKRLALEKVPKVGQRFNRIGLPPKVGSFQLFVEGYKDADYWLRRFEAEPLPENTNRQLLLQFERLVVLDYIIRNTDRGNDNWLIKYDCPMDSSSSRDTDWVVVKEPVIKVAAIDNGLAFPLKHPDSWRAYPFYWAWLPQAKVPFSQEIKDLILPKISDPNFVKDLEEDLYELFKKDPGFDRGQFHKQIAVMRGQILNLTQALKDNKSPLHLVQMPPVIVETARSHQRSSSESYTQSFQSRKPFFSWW
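ADP-Glo luminescence measured ADP generated by PI4K2A enzyme (4 ug/mL before mixing) with 1.2 mM PI substrate (pre-mix) and 300 microM ATP (pre-mix). Tris pH7.5 buffer with MgCl2, Triton X-100; 1 h reaction at ambient temperature.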
DRD3 agonist: D3 dopamine receptor (human) agonism; D3R DiscoveRx beta-arrestin cells, luminescence, 90 min; 410,000 tested, 0.58% active; max activation, %; in the data active = max activation above about 30%; note: 0% is about no effect
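Agonist-mode cell screen: cells plated at 1500/well and incubated overnight at 37 °C, then exposed to library compounds for 90 min at 37 °C. Detection reagent was added for 30–60 min at room temperature, and luminescence was read.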
RGS4 inhibitor: blocks human RGS4-accelerated GTP hydrolysis; P49798; Potency, µM (highest dose often 114 µM), for the others: top-dose activity change, negative = inhibition, hits mostly inhibitors; AID 504845; Transcreener GDP fluorescence polarization, RGS4-accelerated GTP hydrolysis; 390,000 tested, 0.039% active; active = well fitted inhibition curve with a large enough effect; inconclusive = small, poorly fitted or top-dose-only effect; inactive = no such curve, though single readings can be large or run the other way; note: potency is the fitted concentration of half-maximal effect; % is set by controls: 0 for no effect and ±100 for the full control effect; nearly all actives have a fitted effect of over 75% in size
Target sequence (P49798 whole entry, looked up): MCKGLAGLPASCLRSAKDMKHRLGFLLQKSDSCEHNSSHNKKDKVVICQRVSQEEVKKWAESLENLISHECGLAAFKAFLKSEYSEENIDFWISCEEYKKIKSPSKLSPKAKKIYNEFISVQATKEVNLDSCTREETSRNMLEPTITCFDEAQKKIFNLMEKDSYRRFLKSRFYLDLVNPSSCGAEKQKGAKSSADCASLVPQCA
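MLSMR compounds (23 nl, pin-transferred) preincubated 10 min at room temperature with a 500nM (2x) first reagent, then RGS4 at 900nM (2x) plus Transcreener GDP mix added; fluorescence polarization (620/688 nm) read before and after 90 min at 30 °C.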
LDHA block: blocks human lactate dehydrogenase A; activity change, % (values are at about 110 or 230 µM); 480,000 tested, 0.15% active; AID 1347041; purified LDHA, NADH/diaphorase-resazurin fluorescence; hits give low values; in the data active = activity change below about -30%; inconclusive = mostly about -25% to -30%;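 note: plate controls were DMSO wells for no effect and wells without enzyme for full effect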
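LDH5 2 nM; NADH 0.06 mM, pyruvate 0.2 mM; 200 mM Tris pH 7.4, EDTA, Tween-20; 5 min RT. Detection: diaphorase 0.133 mg/mL + resazurin 37 µM, fluorescence ex540/em590 at 0 and 20 min; normalized to enzyme-free and DMSO wells.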
Akt phos inh: Akt phosphorylation inhibition | Neuro2A IGF-stimulated pAkt S473 HTRF, 20 min; hits give low values | 360,000 tested, 0.32% active | activity change, % for hits at 50 µM; in the data active = activity change below about -80%; inconclusive = mostly about -51% to -80%; note: % is set by controls: 0 for no effect and ±100 for the full control effect
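Neuro2A cells in DMEM with 0.5% FBS, overnight at 37 deg C, given compound at single 50 µM final, then IGF (6 nM final) for 20 min at 37 deg C. Lysed; phospho-Akt Ser473 by HTRF after 24 h, 665/615 ratio.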
D3 antag: antagonists of human D3 dopamine receptor. max response, negative = inhibition, %. P35462. 360,000 tested, 2.5% active. D3R cells, DiscoveRx beta-arrestin luminescence, antagonist mode; hits give low values; in the data active = max response below about -50%; inconclusive = no clear call, values can overlap the other calls; note: % is set by controls: 0 for no effect and ±100 for the full control effect
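Cells expressing the human receptor were seeded at 1500 cells/well, incubated overnight at 37 degrees C in 5% CO2, then exposed to library compounds with dopamine controls for 90 minutes at 37 degrees C before luminescent detection.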
* hit, by the source's call; i = inactive; u = inconclusive; x = no result shown; + = active, no number; [ ] = dose if it differs, or a comment. Only some compounds are listed: those with a hit (about 2.8% of all), similar ones and a draw of the others.

SMILES | PI4K2A block | DRD3 agonist | RGS4 inhibitor | LDHA block | Akt phos inh | D3 antag
O=C(CCN1CCN(Cc2ccccc2)CC1)NNC(=O)Nc1cccc([N+](=O)[O-])c1 | 2.5 | -16.5 | -2.3% | -2.8 | i | -50.5*
O=C(O)C1CCCCN1c1ccccc1[N+](=O)[O-] (stereo not drawn) | -6.1 | 4.6 | x | 0.1 | i | 16.8
COc1ccc(Cl)cc1NC(=O)CCCn1c(C)c2cnn(-c3ccccc3)c(=O)c2c1C | -1.0 | 41.6* | -5.9% | 4.3 | x | x
Cc1cc(C(=O)Nc2ccc(C)c(I)c2)c(C)o1 | x | x | x | -0.1 | x | x
O=C(C1=C[C@H](c2coc3ccccc3c2=O)C[C@H](OCc2ccc(CO)cc2)O1)N1CCN(Cc2ccc3c(c2)OCO3)CC1 | -0.7 | -49.8 | 11.9% | -3.0 | i | -50.0*
CCOc1ccccc1C(=O)NC1CC2CCCC(C1)N2Cc1ccc(C)cc1 (stereo not drawn) | 3.0 | -11.9 | -48.8% | -3.7 | i | -80.3*
COc1ccc(NC(=O)CC(C)C)c([N+](=O)[O-])c1 | -2.6 | -5.1 | -8.9% | 5.6 | i | 10.6
COC(=O)c1c(NC(=O)/C=C/c2ccco2)sc2c1CCC2 | 1.3 | -7.4 | -9.2% | -6.8 | i | 14.3
Cc1ccc2nc(CSc3nnc(NC(=O)COc4ccccc4F)s3)cc(=O)n2c1 | -4.1 | 57.7* | -3.6% | -8.6 | x | x
Cc1ccc(-n2nc3c(c2NC(=O)c2cccs2)CS(=O)(=O)C3)cc1C | -2.6 | -13.4 | -40.9% | 2.2 | i | -65.5*
c1ccc(-c2ccc(-c3nc(-c4ccncc4)no3)cc2)cc1 | -14.2 | 45.1* | -40.2% | -0.2 | i | 37.6
COc1ccccc1N1CCN(CCS(C)(=O)=O)CC1 | x | x | x | 3.3 | x | x
COc1ccc(/C=C2\SC(=S)N(CCC(=O)Nc3ccc(O)cc3)C2=O)cc1 | -3.0 | -1.5 | -18.7% | -6.2 | i | -17.4
O=Nc1ccc2oc(=O)ccc2c1 | -3.8 | x | 5.97µM* | x | x | x
O=C(c1cccnc1)N1CCN(Cc2c[nH]c3ccccc23)CC1 | x | x | x | -3.1 | x | x
CCN1CC(=O)C=C(C)C1 | x | x | x | 5.1 | x | x
O=C(/C=C/c1ccc(Cl)cc1)c1ccc([N+](=O)[O-])o1 | -0.5 | -38.3 | -39.6% | 2.3 | i | -101.0*
COc1ccc(C2/C(=C(/O)c3ccccc3)C(=O)C(=O)N2c2ccccn2)c(OC)c1 (stereo not drawn) | 0.2 | -1.4 | 2.5% | 0.0 | x | -15.0
COCCN1C[C@@H](CO)O[C@@H](n2cnc3c(N4CCCC4)ncnc32)C1 | 0.2 | 87.5* | x | -1.6 | i | 45.7
Cc1ccc(S(=O)(=O)n2nc(OC(=O)c3c(-c4ccccc4Cl)noc3C)cc2N)cc1 | 20.6 | 4.8 | -46.8%[11.4 µM] | -6.7 | i | -57.7*
COc1cc(/C=C2\SC(=O)N(c3ccc(Cl)cc3)C2=O)cc([N+](=O)[O-])c1O | -4.4 | -21.8 | -16.0% | 3.3 | i | -69.9*
O=C(Nc1ccc(N2CCOCC2)c(Cl)c1)c1ccccc1Cl | 0.9 | 1.5 | 6.2% | -5.1 | i | -53.5*
COC(=O)c1c(-c2ccc(Cl)cc2)noc1N1CCN(c2cccc(OC)c2)CC1 | -1.5 | 81.8* | 25.9% | -7.6 | x | x
C#CCn1cc(/C=C2/NC(=O)N(CC)C2=O)c2ccccc21 | x | x | x | -0.8 | x | x
O=C(Nc1cccc(Cl)c1SC(F)F)C1CCCC1 | x | x | x | -2.5 | x | x
SMILES | PI4K2A block | DRD3 agonist | RGS4 inhibitor | LDHA block | Akt phos inh | D3 antag
OCCN1CCN(C(=S)c2ccc(Cl)cc2)CC1 | -4.7 | -10.3 | u | -0.1 | i | 5.5
CCC(C)c1ccccc1OCCCCN1CCCC1 (stereo not drawn) | -0.1 | -26.7 | -22.0% | -12.3 | i | -72.4*
COc1cccc(Nc2cc(C)nc3ccccc23)c1 | -2.8 | -2.0 | -21.2% | 0.0 | i | -55.7*
COC(=O)c1ccc(NC(=O)C[n+]2ccccc2C)cc1 | 3.3 | -4.7 | -7.3% | -5.9 | i | -59.4*
CCCCCCCOc1cccc(N)c1 | x | x | x | -0.1 | x | x
O=S(=O)(c1ccc(F)cc1)N1CCC(N2CCCCCC2)CC1 | 15.1 | -6.6 | 22.8% | -22.1 | i | -50.1*
COc1ccc(OC)c(C(=O)CSc2nnnn2C)c1 | -0.9 | 8.2 | -18.9% | -7.2 | i | 18.7
O=C(NC1CCN(Cc2ccc(Cl)cc2Cl)CC1)c1ccccc1 | 2.8 | -19.3 | -15.0% | -4.5 | i | -78.0*
CC(=NNC(=S)Nc1cccc(C)c1)c1ccccn1 | -6.1 | -4.6 | u | 1.1 | i | -20.0
COc1ccc(C(=O)CN2C3=NCCCN3c3ccccc32)cc1OC | -0.2 | -6.3 | 12.9% | 1.0 | i | -11.1
CCN1C(=O)C(NC(=O)C(=O)NCc2cccnc2)c2cc(Cl)ccc21 (stereo not drawn) | x | x | x | 35.0 | x | x
CC12CCC(C(=O)N(CCCN3CCN(Cc4ccccc4)CC3)C1=O)C2(C)C (stereo not drawn) | 1.7 | -13.1 | -52.6% | -10.6 | i | -18.0
CC(C)(C)c1ccc(NC(=O)c2cc(F)c(F)c(F)c2F)cc1 | x | x | x | 5.0 | x | x
Cc1ccc(C)c(N2CCN(c3nc4ccc(Cl)cc4n4cnnc34)CC2)c1 | 2.5 | 1.1 | 13.8% | -6.1 | x | x
CCC(/C=C1\Sc2ccc(OC)cc2N1CC)=C\c1sc2ccc(OC)cc2[n+]1CCCS(=O)(=O)[O-] | -16.3 | 4.9 | -55.7%[11.4 µM] | 3.4 | i | -14.1
COc1ccc2nc(/C(C#N)=C/c3ccccc3Sc3ccccc3)[nH]c2c1 | x | x | x | 4.3 | x | x
CCOc1ccc(CCNC(=O)c2noc(C)c2Cn2nc(C)cc2C)cc1 | x | x | x | 0.9 | x | x
c1ccc(-c2nnc(CSc3nnc(C4COc5ccccc5O4)o3)o2)cc1 (stereo not drawn) | x | x | x | -11.9 | x | x
O=C(COC(=O)C12CC3CC(CC(C3)C1)C2)Nc1ccc2c(c1)OCO2 | x | x | x | 2.0 | x | x
Cc1ccc(Cl)cc1N1CCN(C(=O)CSc2nnc3n2C(C)(C)Cc2ccccc2-3)CC1 | 2.1 | 45.3* | 6.6% | -8.5 | i | u
CC(=O)NCCNC(=O)c1ccc2ccccc2n1 | x | x | x | -31.3* | x | x
FC(F)(F)c1ccc(Cl)c(Nc2nnc(-c3ccncc3)s2)c1 | x | -7.7 | x | 0.0 | i | -56.5*
O=C(NCCN1CCN(c2ccccc2)CC1)Nc1ccccc1Br | -6.2 | 9.1 | 1.9% | -7.3 | i | -78.6*
[Cl][In]([Cl])[Cl] | + | 5.0 | x | -80.3* | x | x
